Among the test systems are HCT-15 colon; HT29 colon; SNB-75 CNS; SNB-19 CNS; U251 CNS; PC-3 prostate; SK-MEL-5 melanoma; UACC-62 melanoma; LOX IMVI melanoma; SK-MEL-28 melanoma; SK-MEL-2 melanoma; EKVX NSCLC; SN12C renal; UO-31 renal; TK-10 renal; ACHN renal; CAKI-1 renal; A498 renal; CCRF-CEM leukemia; MOLT-4 leukemia.
What all share (assay): NCI-60 one-dose screen, 48 h (100 = growth as untreated, 0 = no growth, -100 = all killed)
What all share (conditions): 10 µM unless noted

Structures are written as SMILES. About 83,000 compounds went through this panel and 20% of them were active in at least one assay; those are over-represented in the sample as a whole.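 Values shown are percent growth following 48 h exposure of cells in 96-well plates to a single concentration of compound; below 10 was considered active.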 A number with no mark means an inactive call. Activity calls are given as the source filed them.

For the compound `O=c1cc(CP(=O)(O)O)c2cc(O)c(-c3ccccc3)cc2o1`, the growth in the assay with HCT-15 colon is 101%; in the assay with HT29 colon it was 108%; in the assay with SNB-75 CNS, 83.8%; with SNB-19 CNS it was 96.8%; with U251 CNS it was 100%; in the assay with PC-3 prostate, 98.6%. The growth in the assay on SK-MEL-5 melanoma is 98.1%; with UACC-62 melanoma it was 97.8%; in the assay with LOX IMVI melanoma, 99.5%; with SK-MEL-28 melanoma, 104%; in the assay on SK-MEL-2 melanoma it was 107%; in the assay on EKVX NSCLC it was 89%. The growth in the assay with SN12C renal is 98.2%; with UO-31 renal, 88.2%; in the assay with TK-10 renal, 106%; in the assay on ACHN renal it was 98.4%; in the assay with CAKI-1 renal, 93%; with A498 renal, 109%. Also, the growth is 93.6% in the assay on CCRF-CEM leukemia and 99.2% in the assay with MOLT-4 leukemia.
Regarding `C#CCOc1cccc(Nc2ncnc3c2ncn3C2CCN(C(=O)CCl)C2)c1` (stereo not given), the growth is 1.63% (active) in the assay with HCT-15 colon; -68.4% (active) with HT29 colon; -3.65% (active) in the assay on SNB-75 CNS; 13.7% in the assay on SNB-19 CNS; -92% (active) with U251 CNS; -14.2% (active) in the assay with PC-3 prostate. Moreover, the growth with SK-MEL-5 melanoma is -85.7% (active); in the assay with UACC-62 melanoma, -66% (active); in the assay with LOX IMVI melanoma it was -86.5% (active); in the assay with SK-MEL-28 melanoma, -43.9% (active); with SK-MEL-2 melanoma, -0.328% (active); in the assay with EKVX NSCLC, 5.11% (active). The growth in the assay on SN12C renal is -71.3% (active); with UO-31 renal, -97.8% (active); in the assay with TK-10 renal it was -83.8% (active); in the assay with ACHN renal, -98.9% (active); in the assay with CAKI-1 renal, -97.4% (active); with A498 renal, 85.9%. Further, the growth with CCRF-CEM leukemia was -28% (active); in the assay with MOLT-4 leukemia it was -26.8% (active).
For the compound `CCOC(=O)NC(=S)n1oc(=O)c2ccccc21`, the growth with HCT-15 colon was 103%; in the assay on HT29 colon, 105%; in the assay on SNB-75 CNS it was 94.7%; with SNB-19 CNS, 104%; in the assay on U251 CNS, 98.6%; with PC-3 prostate, 98.3%. Also, the growth is 108% with SK-MEL-5 melanoma; 93.3% in the assay with UACC-62 melanoma; 96.8% with LOX IMVI melanoma; 103% in the assay on SK-MEL-28 melanoma; 110% in the assay on SK-MEL-2 melanoma; 101% in the assay with EKVX NSCLC. For the same compound, the growth was 102% in the assay with SN12C renal; 82.2% with UO-31 renal; 109% in the assay on TK-10 renal; 101% with ACHN renal; 90.4% in the assay with CAKI-1 renal; 103% with A498 renal. Also, the growth in the assay on CCRF-CEM leukemia is 101%; in the assay on MOLT-4 leukemia it was 95.9%.
On to `CC(C)CCC[C@@H](C)[C@H]1CC[C@H]2[C@@H]3CC=C4c5sc(Nc6cc(C(F)(F)F)cc(C(F)(F)F)c6)nc5CC[C@]4(C)[C@H]3CC[C@]12C`, for which the growth was 101% in the assay with HCT-15 colon; 110% with HT29 colon; 95.5% in the assay with SNB-75 CNS; 98.6% with SNB-19 CNS; 96% in the assay on U251 CNS; 92.8% with PC-3 prostate. The growth was 100% in the assay with SK-MEL-5 melanoma; 94.5% in the assay with UACC-62 melanoma; 96.8% with LOX IMVI melanoma; 113% in the assay on SK-MEL-28 melanoma; 124% in the assay with SK-MEL-2 melanoma; 97% with EKVX NSCLC. Besides, the growth in the assay with SN12C renal was 92.3%; with UO-31 renal, 73.4%; with TK-10 renal, 119%; in the assay with ACHN renal, 106%; with CAKI-1 renal, 85.6%; in the assay on A498 renal, 123%. The growth in the assay with CCRF-CEM leukemia was 107%; in the assay on MOLT-4 leukemia it was 103%.
With `COc1ccc(-c2cc(-c3cccnc3)nc3sc4c(N)c(C(C)=O)c(-c5ccccc5)nc4c23)cc1OC`, the growth with HCT-15 colon was 73.6%; in the assay on HT29 colon, 52.5%; in the assay with SNB-75 CNS it was 63.5%; in the assay with SNB-19 CNS it was 86%; in the assay on U251 CNS, 55.6%; in the assay on PC-3 prostate, 54.9%. Further, the growth in the assay with SK-MEL-5 melanoma is 39.4%; with UACC-62 melanoma it was 75.5%; with LOX IMVI melanoma, 75.5%; in the assay with SK-MEL-28 melanoma, 70%; with SK-MEL-2 melanoma, 89.1%; in the assay with EKVX NSCLC, 87.4%. For the same compound, the growth with SN12C renal was 80.3%; in the assay with UO-31 renal, 51.8%; in the assay with TK-10 renal it was 77.6%; with ACHN renal, 81.1%; with CAKI-1 renal it was 61.8%; in the assay on A498 renal, 71.7%. For the same compound, the results for the growth with CCRF-CEM leukemia and in the assay on MOLT-4 leukemia were 70.5% and 72.5%, respectively.
Regarding `Cc1sc2nc(NCCN)[nH]c(=O)c2c1C`, the growth was 92.8% in the assay on HCT-15 colon; 95.1% in the assay on HT29 colon; 67.4% with SNB-75 CNS; 87.5% in the assay with SNB-19 CNS; 95.9% in the assay on U251 CNS; 93.3% with PC-3 prostate. Further, the growth is 96% with SK-MEL-5 melanoma; 95.4% with UACC-62 melanoma; 91.3% in the assay with LOX IMVI melanoma; 98.4% with SK-MEL-28 melanoma; 103% in the assay on SK-MEL-2 melanoma; 89.6% with EKVX NSCLC. For the same compound, the growth in the assay on SN12C renal is 90%; in the assay with UO-31 renal it was 91.4%; in the assay with TK-10 renal it was 96.9%; in the assay with ACHN renal, 91.2%; with CAKI-1 renal, 100%; in the assay with A498 renal, 91.8%. The growth in the assay with CCRF-CEM leukemia is 117%; with MOLT-4 leukemia, 106%.
As to `C=C1C(=O)O[C@H]2[C@H]1CC/C(CNC(=O)Cc1c[nH]c3ccccc13)=C\CC[C@@]1(C)O[C@@H]21`, the growth is 15.6% with HCT-15 colon; 1.86% (active) in the assay with HT29 colon; 73.9% in the assay with SNB-75 CNS; 57.5% in the assay on SNB-19 CNS; 43.9% in the assay on U251 CNS; 49.9% with PC-3 prostate. Also, the growth in the assay on SK-MEL-5 melanoma was 42.1%; with UACC-62 melanoma, -23.5% (active); in the assay on LOX IMVI melanoma, -75.3% (active); with SK-MEL-28 melanoma, -29.9% (active); with SK-MEL-2 melanoma, 33.5%; with EKVX NSCLC it was 79.3%. In addition, the growth with SN12C renal is 13.9%; in the assay on UO-31 renal, 34.9%; in the assay with TK-10 renal, -35.9% (active); in the assay with ACHN renal, 3.84% (active); in the assay with CAKI-1 renal, 14.7%; in the assay on A498 renal, 41.2%. Besides, the growth in the assay on CCRF-CEM leukemia is -35.9% (active); in the assay on MOLT-4 leukemia, -4.65% (active).

(Values after PubChem BioAssay (NCI).)
